# Measurements taken from ChEMBL document CHEMBL1157539, “Thousands of chemical starting points for antimalarial lead identification” (Nature, 2010).
# Tests used:
# Format in all cases: functional
# Plasmodium falciparum [1] = test: GSK_TCMDC: Inhibition of Plasmodium falciparum 3D7 in whole red blood cells, using parasite LDH activity as an index of growth. Test compounds present at 2uM
# Plasmodium falciparum [2] = test: GSK_TCMDC: Inhibition of Plasmodium falciparum Dd2 in whole red blood cells, using parasite LDH activity as an index of growth. Test compounds present at 2uM
# HepG2 = test: GSK_TCMDC: Percent inhibition of human HepG2 cell line. Test compounds present at 10uM.
SMILES,Inhibition (Plasmodium falciparum [1]) [%],Inhibition (Plasmodium falciparum [2]) [%],Inhibition (HepG2) [%]
O=C(Nc1cccc(C(F)(F)F)c1)NC1CCN(c2ccnc3ccccc23)CC1.O=C(O)C(F)(F)F,100,43,23
COc1cc(CNC2Cc3ccccc3C2)ccc1Oc1ccc2nc[nH]c2c1.O=C(O)C(F)(F)F,98,50,30
COc1ccccc1C1CCN(C2CCC(NC(=O)/C=C/c3cc(F)c(F)cc3F)CC2)CC1 (centres undefined),85,0,39
CO/C(=C\C=C\c1cc2cc(Cl)c(Cl)cc2[nH]1)C(=O)NCCCN1CCN(c2cccc(OCC(=O)Nc3cccc(C(=O)c4ccccc4)c3)c2)CC1,94,88,48
CCOC(=O)NCC(=O)Nc1cccc(-c2cccc(-c3nc4cc(C(F)(F)F)ccc4[nH]3)c2)c1,91,34,59
CC(=O)c1cccc(NC(=O)NC2CCN(CCCCCNC(=O)/C=C/c3ccc(Cl)c(Cl)c3)CC2)c1,94,1,7
COc1ccc2nccc(N3CCC(SCCNCc4cc5c(cn4)OCCO5)C3)c2n1.Cl (centres undefined),100,100,30
CCn1cnc2c(N3CCCCS3(=O)=O)cc(C(=O)N[C@@H](Cc3ccccc3)[C@H](O)CNC3CCOCC3)cc21,99,87,7
CS(=O)(=O)CCNCc1nc(-c2ccc3c(Nc4ccc(Cl)cc4F)ccnc3c2)cs1,88,28,19
CNCCNC(=O)C1Cc2c([nH]c3c(C)cccc23)C(c2ccc(Cl)c(Cl)c2)N1 (centres undefined),100,60,13
OC(CNC1CCCCC1)Cn1c2ccc(Br)cc2c2cc(Br)ccc21 (centres undefined),98,100,10
Cc1cc(O)nc(NC#N)n1,99,3,8
COc1ccc2nccc([C@H](O)CN3CCC(NCc4cc(C)c5c(c4)OCCO5)CC3)c2n1.Cl,96,35,12
CCCCN(CCCC)CCCN(CCCN(CCCC)CCCC)c1cc(C)nc(Nc2ccc(Br)cc2)n1.O=C(O)C(=O)O,99,98,51
Cc1cc2c(cc1C(F)(F)F)N(C(=O)Nc1cc(OCCN(C)C)cc(C(F)(F)F)c1)CC2.Cl,100,19,16
CN(C(=O)c1snnc1-c1ccccc1)C1CCN(CCCCCNC(=O)/C=C/c2ccc(Cl)c(Cl)c2)CC1,96,58,44
O=C(Nc1cc(F)cc(F)c1)N[C@H]1CCN(CCCCCNC(=O)C2CC2c2ccc(Cl)c(Cl)c2)C1 (some centres undefined),88,0,24
O=C(C=Cc1ccc(Cl)c(Cl)c1)NCCCCCN1CCC(CCCNC(=O)c2ccc3c(c2)OCO3)CC1,98,64,38
NCCO.O=C(Nc1ccc([N+](=O)[O-])cc1Cl)c1cc(Br)cc(Cc2ccccc2)c1O,84,96,75
O=C(Nc1cccc(CN2CCN(C(=O)c3cccs3)CC2)c1)c1cccs1.O=C(O)C(F)(F)F,95,91,0
CCNc1cc(C(=O)N[C@@H](Cc2ccccc2)[C@H](O)CN[C@@H](C)c2ccccc2)cc(N2CCCC2=O)c1,98,96,7
CN1CCC(N2CCN(Cc3cccc(-c4ccc(-c5nc6cc(F)ccc6[nH]5)cc4)c3)CC2)CC1.O=C(O)C(F)(F)F,100,100,92
CN(C(=O)c1ccccc1)C1c2cc(C#N)ccc2OC(C)(C)C1O (centres undefined),97,4,8
OC(CNc1ccnc(Nc2cccc(Cl)c2)n1)c1cccc(F)c1 (centres undefined),90,29,16
CC1CCN(CC[C@H]2CCCN2S(=O)(=O)c2cccc(NC(=O)Nc3ccc(C(F)(F)F)cc3)c2)CC1,100,41,12
CCCc1ccc(C2CCN(CCCCNC(=O)c3ccc(NC(=O)c4ccc(Cl)cc4)cc3)CC2)cc1,100,100,39
CCOc1cc(NCCSCc2nc[nH]c2C)nc2ccccc12,92,10,4
Cc1noc(C)c1-c1cccc(CNCc2ccc(-c3cccc(-c4nc5ccccc5[nH]4)c3)cc2)c1.O=C(O)C(F)(F)F,100,57,50
